Where a name gives a salt, the structure may show the parent alone.
How the values were obtained:
Test in all cases: Euclidean distance of Cell Painting phenotypic profile (signed KS, 77 features) to DMSO centroid (dimensionless distance); 5 or 10 uM (library dependent); higher = stronger phenotypic change vs DMSO (phenoactivity)
Conditions in all cases: 48 h
786-O = system: 786-O
Procedure, shortened: (§1)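 Phenoactivity is computed as Euclidean distance to the median vehicle profile. The profiles, drawn from 77 Harmony features scored as signed Kolmogorov-Smirnov statistics versus same-plate vehicle wells, were corrected for plate position, correlation-weighted and replicate-averaged at the top dose. Stained cells were imaged confocally at 20X (9 fields/well) after 48 h with library compounds at 10 or 5 uM, 0.1% DMSO final, in five cancer lines and a healthy fibroblast line.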

A549 = system: A549
Procedure, shortened: as §1

DU145 = system: DU145
Procedure, shortened: as §1

FB = system: FB
Procedure, shortened: as §1

HEPG2 = system: HEPG2
Procedure, shortened: as §1

OVCAR4 = system: OVCAR4
Procedure, shortened: as §1

SMILES	Euclidean distance (786-O)	Euclidean distance (A549)	Euclidean distance (DU145)	Euclidean distance (FB)	Euclidean distance (HEPG2)	Euclidean distance (OVCAR4)
C[C@H](Nc1ncnc2nc[nH]c12)c1cc2cccc(Cl)c2c(=O)n1-c1ccccc1 [Duvelisib (IPI-145. INK1197)]	2.36	1.56	2.77	2.98	1.32	1.91
O=C(Nc1cnn2ccc(N3CCC[C@@H]3c3cc(F)ccc3F)nc12)N1CC[C@H](O)C1 [Larotrectinib (LOXO-101) sulfate]	0.597	0.899	1.05	0.634	0.551	1.27
COc1ccc(-c2ccc3c(N4CCOC[C@@H]4C)nc(N4CCOC[C@@H]4C)nc3n2)cc1CO	4	3.49	2.25	5.02	2.55	3.73
COc1ccc2c(c1)C(=O)N(CCc1ccc(S(=O)(=O)NC(=O)NC3CCCCC3)cc1)C(=O)C2(C)C [Gliquidone]	1.02	0.773	1.03	1.06	3.11	0.973
NC(=O)OCC(COC(N)=O)c1ccccc1 [Felbamate]	1.13	0.883	0.57	1.58	0.405	0.882
O=c1[nH]c(=O)n([C@H]2C[C@H](O)[C@@H](CO)O2)cc1C(F)(F)F [Trifluridine]	2.89	3.28	2.74	1.07	3.56	2.85
C#Cc1cccc(Nc2ncnc3cc(OCCOC)c(OCCOC)cc23)c1 [Erlotinib HCl (OSI-744)]	1.55	1.87	1.94	1.57	0.884	2.37
CN1CCCN=C1/C=C/c1cccc(O)c1 [Oxantel Pamoate]	0.869	0.907	0.598	0.7	0.882	0.824
CCCc1nc(C(C)(C)O)c(C(=O)OCc2oc(=O)oc2C)n1Cc1ccc(-c2ccccc2-c2nnn[nH]2)cc1 [Olmesartan Medoxomil]	2.78	2.49	2.38	3.38	3.32	3.28
Nc1cc(C(F)(F)F)c(-c2nc(N3CCOCC3)nc(N3CCOCC3)n2)cn1 [Bimiralisib (PQR309)]	2.95	2.83	1.83	4.83	2.44	2.86
CNC[C@H](O)c1cccc(O)c1 [Phenylephrine HCl]	1.46	0.809	0.788	1.34	0.549	0.844
O=C(Nc1ccc([N+](=O)[O-])cc1Cl)c1cc(Cl)ccc1O [Niclosamide]	2.27	2.95	2.1	3.12	0.819	2.45
CC(C)(Oc1ccc(CCNC(=O)c2ccc(Cl)cc2)cc1)C(=O)O [Bezafibrate]	0.885	1.16	0.777	1.09	1.04	1.71
CN1C(C(=O)Nc2ccccn2)=C(O)c2ccccc2S1(=O)=O [Piroxicam]	0.732	0.909	0.966	0.725	1.06	0.704
CC(C)[N+](C)(CCOC(=O)C1c2ccccc2Oc2ccccc21)C(C)C [Propantheline bromide]	0.803	0.839	0.798	0.725	0.423	0.718
CCn1cc(C(=O)O)c(=O)c2cc(F)c(N3CCN(C)CC3)cc21 [Pefloxacin Mesylate]	1.56	0.826	0.983	1.04	1.02	1.3
CNCCC=C1c2ccccc2CCc2ccccc21 [Nortriptyline hydrochloride]	1.69	1.13	1.37	1.82	1.8	1.69
CC(C)NC(=N)NC(=N)Nc1ccc(Cl)cc1 [Proguanil]	1.21	1.28	0.798	0.927	0.823	1.25
COc1cc(OC)c(C(=O)CCCN2CCCC2)c(OC)c1 [Buflomedil HCl]	1.46	1.05	0.962	1.04	0.715	1.18
COc1ccc2cc3[n+](cc2c1OC)CCc1cc2c(cc1-3)OCO2 [Berberine HCl]	0.872	1.5	0.626	0.96	1.8	0.946
C=CC(=O)N1CCC(Oc2cc3c(Nc4ccc(Cl)c(Cl)c4F)ncnc3cc2OC)CC1 [Poziotinib (HM781-36B)]	1.98	3.02	2.11	2.99	3.43	2.12
CC(C)(O)CC[C@@H](O)[C@](C)(O)[C@H]1CC[C@@]2(O)C3=CC(=O)[C@@H]4C[C@@H](O)[C@@H](O)C[C@]4(C)[C@H]3CC[C@]12C [20-Hydroxyecdysone]	0.539	1.05	1.19	1.28	1.06	1.08
Cc1cccc(-c2[nH]c(C(C)(C)C)nc2-c2ccc3c(c2)OCO3)n1	1.83	1.76	0.978	2.17	1.99	1.62
C=CC(=O)Nc1cc(Nc2nccc(-n3cc(CN(C)C)c(-c4ccccc4)n3)n2)c(OC)cc1N1CCOCC1	0.904	1.76	1.79	1.2	1.27	2.16

SMILES	Euclidean distance (786-O)	Euclidean distance (A549)	Euclidean distance (DU145)	Euclidean distance (FB)	Euclidean distance (HEPG2)	Euclidean distance (OVCAR4)
O=c1cc(N2CCOCC2)oc2c(-c3cccc4c3sc3ccccc34)cccc12	3.24	2.66	2.15	3.31	2.73	1.93
CCCCOC(=O)c1ccc(N)cc1 [Butamben]	1.09	0.881	0.906	1.05	0.737	1.03
Cn1nnc2c(C(N)=O)ncn2c1=O [Temozolomide]	1.44	0.97	2.71	0.972	1.44	0.619
C[C@@H](c1ncncc1F)[C@](O)(Cn1cncn1)c1ccc(F)cc1F [Voriconazole]	1.9	1.17	0.9	1.01	0.988	1.25
COc1cc2ncnc(Nc3ccc(F)c(Cl)c3)c2cc1OCCCN1CCOCC1 [Gefitinib hydrochloride]	1.01	1.23	1.18	0.779	0.482	1.31
O=C(NCc1ccccc1)c1csc(Nc2ccncn2)n1 [Thiazovivin]	1.92	1.18	2.87	2.01	1.84	1.6
CCCN(CCC)C(=O)C1=Cc2ccc(-c3ccc(C(=O)N4CCCC4)cc3)cc2N=C(N)C1 [Motolimod (VTX-2337)]	1.67	2.04	1.35	1.27	2.18	2.2
Cc1onc(-c2ccccc2)c1C(=O)N[C@@H]1C(=O)N2[C@@H]1SC(C)(C)[C@@H]2C(=O)O [Oxacillin sodium monohydrate]	1.39	1.09	1.47	1.11	0.665	1.37
CS(=O)(=O)c1ccc(C2=C(c3ccccc3)C(=O)OC2)cc1 [Rofecoxib]	1.05	0.859	0.686	0.821	0.51	1.24
Cc1cccc(N(C)C(=S)Oc2ccc3ccccc3c2)c1 [Tolnaftate]	1.29	0.815	1.01	0.908	1.96	1.36
C=CC(=O)Nc1cccc(Nc2nc(Nc3ccc(Oc4ccnc(C(=O)NC)c4)cc3)ncc2F)c1	1.82	1.47	1.48	2.2	2.3	1.63
CC(C(=O)O)c1ccc2c(c1)[nH]c1ccc(Cl)cc12 (stereo not drawn) [Carprofen]	1.08	0.684	0.84	1.38	0.421	1.11
Nc1cccc2c1CN(C1CCC(=O)NC1=O)C2=O (stereo not drawn) [Lenalidomide (CC-5013)]	1.74	1.2	0.79	1.03	0.639	1.15
c1cc(CN2CCCNCCNCCCNCC2)ccc1CN1CCCNCCNCCCNCC1 [Plerixafor 8HCl (AMD3100 8HCl)]	1.37	1.38	0.691	1.5	0.69	1.7
Cc1cccc(Nc2ccncc2S(=O)(=O)NC(=O)NC(C)C)c1 [Torsemide]	0.608	0.66	0.572	0.798	0.917	0.866
CN1C2CCCC1CC(NC(=O)c1nn(C)c3ccccc13)C2 (stereo not drawn) [Granisetron HCl]	1.32	0.903	1.37	1.04	1.27	1
C[C@]12CC[C@@H]3c4ccc(OS(=O)(=O)O)cc4CC[C@H]3[C@@H]1CCC2=O [Estropipate]	0.946	0.41	0.686	0.891	0.623	1.17
C=C1[C@H](CO)[C@@H](O)C[C@@H]1n1cnc2c(=O)[nH]c(N)nc21 [Entecavir]	1.46	1.16	1.05	1.14	1.35	1.15
CC(=O)N[C@H]1[C@H]([C@H](O)[C@H](O)CO)OC(C(=O)O)=C[C@@H]1NC(=N)N [Zanamivir]	1.74	1	0.755	0.983	0.8	1.21
CCC(=O)Oc1ccc2c(c1)CCC1C2CCC2(C)C(OC(=O)CC)CCC12 (stereo not drawn) [17-Beta-Estradiol-3.17-Dipropionate]	1.55	0.8	1.46	1.21	0.326	0.98
Cc1cccc(-c2nn3c(c2-c2ccnc4ccc(C(N)=O)cc24)CCC3)n1	1.39	1.06	0.926	1.47	1.04	1.18
CC1(C)S[C@@H]2[C@H](NC(=O)Cc3ccccc3)C(=O)N2[C@H]1C(=O)O [Penicillin G Sodium]	1.04	0.576	1.12	0.979	0.871	1.93
O=c1[nH]c(=O)n([C@H]2C[C@H](O)[C@@H](CO)O2)cc1F [Floxuridine]	1.86	3	2.5	1.73	2.61	2.71
Fc1ccc(C(c2ccc(F)cc2)N2CCN(C/C=C/c3ccccc3)CC2)cc1 [Flunarizine 2HCl]	0.978	1.16	1.34	0.938	2.13	1.24

— the supplement of paper PMC10127200
